Only some compounds are listed: those with a hit (about 17% of all), similar ones and a draw of the others.
DT40 TDP1 CPT – DT40-hTDP1 cell growth loss with CPT | chicken DT40 Tdp1-/-;hTDP1 cells + 20 nM CPT, ATP luminescence, 48 h | Potency, µM (titrated, usually from 46.2 µM), for the others: top-dose activity change, negative = growth inhibition, actives largely listed as inhibitors | 420,000 compounds, 12% hits; also: % is scaled to controls: 0 for no effect and ±100 for the full control effect; nearly all actives have a fitted effect of over 55% in size
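Chicken DT40 Tdp1-/- cells complemented with human TDP1, 400 cells/well, exposed to compounds plus 20 nM camptothecin for at least 48 h at 37 C; viability read as ATP content by CellTiter-Glo luminescence.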
TDP1 block – inhibitors of human tyrosyl-DNA phosphodiesterase TDP1. 350,000 compounds, 0.28% hits. Q9NUW8. recombinant TDP1, AlphaScreen DNA substrate cleavage. Potency, µM (top dose mostly 130 µM), inactives show top-dose activity change, negative = inhibition, hits mostly inhibitors; also: % is scaled to controls: 0 for no effect and ±100 for the full control effect; nearly all actives have a fitted effect of over 40% in size
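Recombinant human Tdp1 (E. coli-expressed, 1 nM final) preincubated with compounds 15 min at room temperature, then 5'-biotin/3'-phosphotyrosine-FITC DNA substrate (15 nM final) added for 5 min. AlphaScreen beads (10 ug/ml final) added 10 min; cleavage lowers signal.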
DT40 TDP1 no CPT – qHTS for Inhibitors of human tyrosyl-DNA phosphodiesterase 1 (TDP1): qHTS in cells in absence of CPT; DT40 Tdp1-/- hTDP1 cells, no CPT, ATP luminescence, 48 h; Potency, µM (highest dose often 46.2 µM), inactives show at the highest dose activity change, negative = growth inhibition, usual class: inhibitors; 420,000 compounds, 15% hits; AID 686978, 2013; also: % is scaled to controls: 0 for no effect and ±100 for the full control effect; nearly all actives have a fitted effect of over 55% in size
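Camptothecin absent (DMSO only). Human TDP1-complemented DT40 knockout cells, 400 cells/well, 37 °C for minimum 48 hr; ATP measured via CellTiter-Glo, 30 min dark incubation, luminescence.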
ClpP mod – qHTS Assay for Activators of ClpP; 340,000 compounds, 1.9% hits; Potency, µM (series often up to 57.5 µM), without a hit: top-dose activity change, negative = active; purified B. subtilis ClpP, FRET peptide cleavage, 20 min; ATP-dependent Clp protease proteolytic subunit (Bacillus subtilis (strain 168)), P80244; AID 651965, 2013; active = well fitted falling curve with a large enough effect; inconclusive = small, poorly fitted or top-dose-only effect; inactive = no such curve, though single readings can be large or run the other way; also: the source files actives as falling curves though it sought activators and does not explain the sign; nearly all actives have a fitted effect of over 65% in size
Target sequence (P80244 whole entry, looked up): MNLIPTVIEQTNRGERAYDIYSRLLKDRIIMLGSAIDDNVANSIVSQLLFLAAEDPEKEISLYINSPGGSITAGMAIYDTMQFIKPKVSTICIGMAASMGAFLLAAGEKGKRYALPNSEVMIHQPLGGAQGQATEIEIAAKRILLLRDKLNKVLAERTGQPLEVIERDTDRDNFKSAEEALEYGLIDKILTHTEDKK
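Purified B. subtilis ClpP, 10 microg/mL final in Tris/HCl pH8 with KCl, BSA, glycerol and Tween-20, cleaved an Abz/nitrotyrosine-quenched decapeptide. Fluorescence (ex 320, em 430) was read at 0 and 20 min at room temperature. Delta was normalized to 5.8 microM ADEP and DMSO/no-enzyme controls.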
Active calls of the source: *; ? = inconclusive; . = no result shown; ! = a repeat was not active; [ ] = remark or other dose. Unless noted, calls follow the shape of the dose curve; as a rule, active = well fitted curve in the direction sought with a large enough effect; inconclusive = small, poorly fitted or top-dose-only effect, or another doubt; inactive = no such curve, though single readings can be large; an effect the other way counts as inactive or inconclusive. Potency is read from the fitted curve at half-maximal effect.

SMILES	DT40 TDP1 CPT	TDP1 block	DT40 TDP1 no CPT	ClpP mod
CN(C)CCc1cc2c(c3c1ccc1ccccc13)OCO2	21µM*!	6%	21µM*!	5%
COC(=O)CN1C(=S)N(c2ccc(F)cc2)C(=O)C1CC(=O)Nc1ccc(OC)cc1 (configuration not stated)	-11%	.	6%	-2%
Cc1ccc(C(=O)O)cc1-c1ccc(/C=C2/NC(=O)N(c3ccccc3)C2=O)o1	1%	1.6µM*	-14%	-3%
Cc1ccc(C)c(C(=O)c2ccccc2NC(=O)c2ccccn2)c1	16µM*	-5%	9.2µM*	.
CSc1ccc(Cn2c(C)c(C(=O)NCc3cccs3)sc2=O)cc1	?	.	23µM*	1%
C=CCn1c(COc2cccc3cccnc23)nnc1SCC(=O)O	11%	1%	7%	28µM*
COc1ccccc1NC(=O)c1c(NCc2ccc(OC)c(OC)c2OC)sc2c1CCC2	?	1%	23µM*	-4%
CCc1ccccc1NC(=O)C1CCN(S(C)(=O)=O)CC1	-5%	.	0%	1%
O=C(COc1ccc(F)cc1)Nc1cc(Cl)ccc1-n1cncn1	-2%	-2%	?	?
COc1ccc(-c2nc3ncccn3c2Nc2ccccc2)cc1	-2%	3%	?	.
O=C(Nc1ccc(F)cc1F)c1ccc2c(c1)CCN2S(=O)(=O)c1ccc(Cl)cc1	?	5%	?	-2%
Cc1[nH]nc2ncc(C(=O)c3ccccc3O)cc12	10µM*	3%	?	1%
COc1ccc(NC(=O)/C=C/c2cc(Br)ccc2OC)cc1	?	2%	21µM*	-2%
Nc1nc2cc3c(cc2cc1C(=O)NCc1ccc(F)cc1)OCO3	16µM*	.	4.1µM*	5%
CNc1ccc(Cl)cc1S(=O)(=O)c1ccccc1[N+](=O)[O-]	-58%	.	15µM*	-5%
COc1cc(C(=O)Nc2cc(-c3ccccc3)[nH]n2)cc(OC)c1OC	?	4%	?	1%
CC1=CC(C)(C)N2C(=O)C(=Nc3ccc(O)cc3)c3cccc1c32	4.1µM*	7%	3.3µM*	-9%
Clc1ccc(CCNc2ncnc3c2nnn3Cc2ccccc2)cc1	-22%	.	?	-2%
O=C(c1ccncc1)N1CCN(C(=O)c2cccc3ccccc23)CC1	-8%	-2%	-15%	14µM*
O=C(CC1C(=O)N(c2ccc(F)cc2)C(=O)N1Cc1ccc2c(c1)OCO2)Nc1ccc(Cl)cc1 (configuration not stated)	?	4%	21µM*	3%
CCOc1ccccc1C(=O)N1CCCCC1CCN1CCOCC1 (configuration not stated)	-7%	0%	8%	0%
COc1ccc(CCC(C)NC(=O)Cc2ccc(OC)c(OC)c2)c(OC)c1 (configuration not stated)	?	.	18µM*	-3%
Cc1nc2ccccc2c2oc(C(=O)N3CCc4ccccc4C3)cc12	23µM*	4%	16µM*	-15%
CNc1cc(C)nc(-n2nc(C)cc2C)n1	5.8µM*	0%	5.2µM*	0%
COc1cc(OC)c2c(OC)cccc2n1	26%	5%	-1%	18µM*
SMILES	DT40 TDP1 CPT	TDP1 block	DT40 TDP1 no CPT	ClpP mod
COC(=O)[C@H](CCSC)NC(=O)N1CCN(c2cccc(C(F)(F)F)c2)CC1	-30%	2%	-12%	-2%
CCCCC[C@@H](C)N1C[C@@H](COCc2ccccc2)Oc2cc(N3CC[C@@H](O)C3)ccc2S1(=O)=O	?	.	16µM*	-11%
CCOC(=O)C1(CCCc2ccccc2)CCN(C(=O)c2cc(C)nn2CC)CC1	18µM*	3%	9.2µM*	1%
O=c1[nH]c(/C=C/c2ccccc2F)nc2ccccc12	2.9µM*	45µM*	2.9µM*	4%
CCCn1c(NCc2ccco2)nc2c1c(=O)n(C)c(=O)n2C	?	.	13µM*	-1%
CCO[C@@H]1OC(C(N)=O)=C[C@H](C2CC2)[C@H]1CCCO	-3%	.	7%	1%
Cc1cc(C(=O)N/N=C/c2ccncc2)c(C)o1	6%	2%	-2%	2%
CNc1cncc(-c2cnn(CC(C)C)c2)n1	-12%	.	-21%	4%
CCn1c(C)c(C2N3CC4(C)CN2CC(CC)(C3)C4=O)c2ccccc21 (configuration not stated)	-6%	0%	?	1%
O=C(Nc1ccc(F)cc1)c1cc(S(=O)(=O)N2CCOCC2)cs1	0%	5%[56.1 µM]	?	1%
COc1ccccc1NC(=O)c1c(NCc2ccc(OC)c(OC)c2OC)sc2c1CCCC2	?	2%	?	-3%
Cc1ccc(-c2onc(C)c2C)cc1S(=O)(=O)N1CCOc2ccccc21	18µM*	9%	21µM*	-2%
Cc1nc(-c2cccc(NC(=O)c3cccc(S(=O)(=O)N4CCCC4)c3)c2)cs1	?	1%	23µM*	2%
CCOC(CCNC(=O)c1cn(CC(C)C)c(=O)c2c1c1ccccc1n2C)OCC	21%	.	-18%	.
COc1cccc(/C=N/NC(=O)c2ccc(=O)n(C)c2)c1OC	21%	-2%	9%	-5%
CCOC(=O)[C@]12CCCC=C1N(Cc1ccc(Cl)cc1Cl)C(=O)[C@H](CC(=O)N1CCSCC1)C2	-3%	.	-25%	1%
Cn1c(SCc2ccc(Br)cc2)nc2ccccc2c1=O	?	.	12µM*	-1%
CCCC(=O)N1CCN(c2nnc(-c3ccccc3)c3ccccc23)CC1	-19%	.	-14%	-1%
CN(C)c1ccc(-c2csc(C(C)(O)c3ccc(F)c(F)c3)n2)cc1 (configuration not stated)	?	.	?	-11%
CC(C)(C)c1csc(Sc2ncccc2[N+](=O)[O-])n1	-26%	-1%	?	-3%
Cc1ccccc1S(=O)(=O)NC(=O)C1(C)CCN1C(=O)C1(c2ccccc2)CC1 (configuration not stated)	4%	.	0%	0%
Cc1ccc(NC(=O)C[n+]2cc(-c3ccc(C)cc3)n3c2CCC3)cc1	4.1µM*	3%	5.2µM*	.
Cc1cccc(N2CCN(C(=O)c3ccc4ncsc4c3)CC2)c1C	2.1µM*	1%	5.2µM*	-2%
Cc1ccc(-n2c(=O)c3c(c4cc(C)ccc4n3C)n(CC(=O)Nc3ccc(F)cc3)c2=O)cc1	?	6%	?	?

High-throughput results from PubChem.
